Results as given in the antibiotic and cytotoxicity screens of Wong et al. (2023).
In all, about 39,000 compounds went through this assay and about 3,300 (8.5%) were called active. For the sample, actives were picked, then their nearest neighbours and some compounds at random.

test system: HepG2; assay: cytotoxicity call (relative viability < 0.9); conditions: 10 µM

Row | SMILES | cytotoxicity call
1 | O=C1CCCC2C3CCCN4CCCC(CN12)C34 (configuration not stated) | inactive
2 | CC(N)C(O)c1ccc(O)c(O)c1 (configuration not stated) | inactive
3 | COc1cc2c(c(OC)c1OC)-c1ccc(OC)c(=O)cc1C(NC(C)=O)CC2 (configuration not stated) | active
4 | COC(=O)[C@@]1(Cc2ccccc2N=[N+]=[N-])N=C(c2ccc(OCCCO)cc2)O[C@H]1c1ccccc1CN=[N+]=[N-] | inactive
5 | O=C1NC(=S)NC(=O)C1=Cc1ccccc1 | inactive
6 | NCCc1cccc(O)c1 | inactive
7 | FC(F)(F)c1nnc(N2CCNCC2)s1 | inactive
8 | Cc1ccc(OC(=O)N(C)C[C@H]2OCc3ccccc3-c3c(n(C)c4ccccc34)C(=O)N([C@@H](C)CO)C[C@H]2C)cc1 | inactive
9 | Cc1cc(CCN)on1 | inactive
10 | O=C(NC[C@H]1CC[C@]2(CNCCOC2)O1)c1ccnnc1 | inactive
11 | CN1CCN([C@@H](CN)c2ccc3c(c2)OCO3)CC1 | inactive
12 | O=C1O[C@H]2CN[C@@H]1C2 | inactive
13 | O=C(CCCN1CCC2(CC1)C(=O)N(Cc1cccc(F)c1)CN2c1ccccc1)c1ccc(F)cc1 | active
14 | NCCc1c[nH]c2ccc(OCC(=O)O)cc12 | inactive
15 | O=C1C[C@H](c2ccccc2)[C@@H]2CNCCN12 | inactive
16 | Nc1ncccc1CN1CC[C@]2(CC(=O)NC2=O)C1 | inactive
17 | C[C@@H]1O[C@@H](OC(=O)Cc2ccccc2)[C@H](O)[C@H](O)[C@H]1O | inactive
18 | CCCC12CNCC(C)(CNC1)C2=O | inactive
19 | CN1[C@H](CO)[C@H]2c3ccccc3NC[C@H]21 | inactive
20 | CN(C)[C@@H]1C(=O)[C@H](C(N)=O)C(=O)[C@@]2(O)C(=O)[C@@H]3C(=O)c4c(O)cccc4[C@@](C)(O)[C@H]3C[C@@H]12 | inactive
21 | CN1CC(=O)N(c2cccnc2)C[C@]12CCNC2 | inactive
22 | O=C1CCCC2C3CC(CN12)C1CCCCN1C3.[O-][Cl+3]([O-])([O-])O (configuration not stated) | inactive
23 | NCC1(c2ccc(Cl)cc2)CC1 | inactive
24 | N#Cc1nn(-c2c(Cl)cc(C(F)(F)F)cc2Cl)c(N)c1S(=O)C(F)(F)F (configuration not stated) | active
25 | Cn1cnc(CCN)c1 | inactive

Row | SMILES | cytotoxicity call
26 | COC1C(O)C(C)OC(OC2CCC3(C)C4CCC5(C)C(C6=CC(=O)OC6)CCC5(O)C4CCC3(O)C2)C1O (configuration not stated) | inactive
27 | Cn1ccnc1N1CCNCC1 | inactive
28 | COc1ccc(OC(=O)N(C)C[C@@H]2OCc3ccccc3-c3c(n(C)c4ccccc34)C(=O)N([C@@H](C)CO)C[C@H]2C)cc1 | active
29 | CC(C)NC(=O)C1=NO[C@]2(CCNC2)C1 | inactive
30 | COC(=O)[C@@H]1C(=O)NC[C@H]1C(C)C | inactive
31 | COCC(=O)N1[C@@H]2Cn3c(ccc(C4=CCCC4)c3=O)[C@H]1[C@@H](C(=O)OC)[C@@H]2CO | inactive
32 | O=C1NCc2cnnn2-c2ccccc21 | inactive
33 | OC[C@H]1O[C@@H](Oc2c[nH]c3ccc(Br)c(Cl)c23)[C@H](O)[C@@H](O)[C@H]1O | inactive
34 | O=c1[n-]c(=O)n(Cl)c(=O)n1Cl.[Na+] | inactive
35 | O.O=P1(N(CCCl)CCCl)NCCCO1 (configuration not stated) | inactive
36 | [N-]=[N+]=NCc1ccccc1C[C@]1(C(=O)N2CCCCC2)N=C(c2ccc(OCCCO)cc2)O[C@H]1c1ccccc1N=[N+]=[N-] | active
37 | O=[N+]([O-])c1ccc(N(CCO)CCO)c2c1no[n+]2[O-] | active
38 | C1CC(NC2CCOCC2)CCO1 | inactive
39 | CN1C[C@@H]2c3nc(N(C)C)ncc3CS(=O)(=O)[C@H]2C1 | inactive
40 | COc1cccc(C2(N)CCCC2)c1 | inactive
41 | C[C@H]1CN([C@@H](C)CO)C(=O)CCCn2nncc2CO[C@@H]1CN(C)C(=O)Oc1ccc2ccccc2c1 | inactive
42 | CNC(=O)[C@H]1C[C@H]2CN(CC3CC3)C[C@H]1O2 | inactive
43 | S=C=NCc1ccccc1 | active
44 | COc1ccc(N=[N+]=[N-])cc1 | inactive
45 | CC12CCC3C(CC=C4CC(O)CCC43C)C1CCC2=O (configuration not stated) | inactive
46 | CN(C)[C@@H](CN)c1cn(C)c2ccccc12 | inactive
47 | CNc1ccc(C(=O)C[C@@H](O)CC[C@@H](C)[C@H]2OC(=O)C[C@@H](O)CC(=O)C[C@@H](O)C[C@@H](O)C[C@@H](O)C[C@@H](O)C[C@@]3(O)C[C@@H](O)[C@H](C(=O)OC)[C@@H](C[C@@H](O[C@@H]4O[C@H](C)[C@@H](O)[C@H](N)[C@@H]4O)\C=C/C=C\C=C/C=C\C=C/C=C\C=C/[C@@H]2C)O3)cc1 | inactive
48 | Cc1ccc2cc3c(ccc4ccccc43)c3c2c1CC3 | active
49 | Cl.NCC(O)c1ccc(O)cc1 (configuration not stated) | inactive
50 | CN1CCCCC1c1ccc(-c2cccnc2)nc1.Cl (configuration not stated) | inactive

Row | SMILES | cytotoxicity call
51 | CC(=O)c1c(O)c(C)c(O)c(Cc2c(O)c3c(c(C(=O)/C=C/c4ccccc4)c2O)OC(C)(C)C=C3)c1O | inactive
52 | CCCC(=O)c1c(O)[nH]c(=O)[nH]c1=O | inactive
53 | ClC(Cl)=C(c1ccc(Cl)cc1)c1ccc(Cl)cc1 | inactive
54 | CN1CCN(CC2CC2)C(=O)C12CCNCC2 | inactive
55 | CC(C)[C@@]1(NC(=O)[C@@H]2C[C@@H]3c4cccc5[nH]cc(c45)C[C@H]3N(C)C2)O[C@@]2(O)[C@@H]3CCCN3C(=O)[C@H](Cc3ccccc3)N2C1=O | inactive
56 | C=CCN=C=S | active
57 | COc1ccc(N(C(=O)Oc2c(C)cccc2C)c2ccnc(Nc3ccc(N4CCN(C)CC4)cc3)n2)c(OC)c1 | inactive
58 | C[C@H]1CN([C@@H](C)CO)C(=O)CCCn2nncc2CO[C@H]1CN(C)C(=O)Oc1ccc2ccccc2c1 | inactive
59 | C[C@H](CO)N1C[C@H](C)[C@@H](CN(C)C(=O)Oc2cccc3ccccc23)OCc2cnnn2CCCC1=O | inactive
60 | NC(N)=NOCC[C@H](N)C(=O)O | inactive
61 | CC[C@@H](C)C(=O)O[C@H]1[C@H](O)[C@H]2[C@@H](CN3C[C@@H](C)CC[C@@H]3[C@@]2(C)O)[C@H]2C[C@]34O[C@]5(O)[C@@H](OC(=O)[C@@](C)(O)CC)CC[C@@]3(C)[C@@H]5[C@@H](OC(C)=O)[C@@H](OC(C)=O)[C@@H]4[C@@]21O | inactive
62 | CCC(CO)NC(=O)C1C=C2c3cccc4c3c(cn4C)CC2N(C)C1.O=C(O)C=CC(=O)O (configuration not stated) | inactive
63 | O=C1NCN(c2ccccc2)C12CCNCC2 | inactive
64 | CCC1CN2CCc3cc(OC)c(OC)cc3C2CC1CC1NCCc2cc(OC)c(OC)cc21.Cl.Cl (configuration not stated) | active
65 | CC(=O)N[C@@H]1[C@H](O[C@@H]2O[C@H](C[C@@H](O)[C@H]3O[C@@H](n4ccc(=O)[nH]c4=O)[C@H](O)[C@@H]3O)[C@H](O)[C@H](O)[C@H]2NC(=O)/C=C/CCCCCCCCC(C)C)O[C@@H](CO)[C@H](O)[C@H]1O | active
66 | C=CCc1ccc(OC)cc1 | active
67 | COc1cc(OC)c(OC)cc1C=O | active
68 | CN1CCO[C@H]2CN(c3ncccn3)C[C@@H]21 | inactive
69 | CC1=C2CCC3C4CCC(=O)C4(C)CCC3C2(C)CCC1=O (configuration not stated) | inactive
70 | COc1ccc(C2(CN)CCOCC2)cc1 | inactive
71 | CNC(=O)Oc1ccc2c(c1)C1(C)CCN(C)C1N2C.O=C(O)c1ccccc1O (configuration not stated) | active
72 | O=C1NC(=S)NC(=O)C1CN1CCOCC1 | inactive
73 | N[C@@H](Cn1oc(=O)[nH]c1=O)C(=O)O | inactive
74 | Nc1ccc(N2CCNCC2)cc1 | inactive
75 | c1ccc2c(c1)[nH]c1cnccc12 | inactive

Row | SMILES | cytotoxicity call
76 | C[C@@H]1CN([C@H](C)CO)C(=O)CCCn2nncc2CO[C@H]1CN(C)C(=O)Oc1ccc2ccccc2c1 | inactive
77 | CNCC(=O)c1ccc(O)c(O)c1.Cl | inactive
78 | Oc1ccc(Cl)cc1 | inactive
79 | C=CCOC(=O)[C@@H]1[C@@H](C(=O)OC)N(C)[C@@H](c2ccccc2)[C@]12C(=O)Nc1ccc(I)cc12 | inactive
80 | O.O.O.O=C([O-])C1[O][Sb]2[O]C(=O)C([O]2)C(C(=O)[O-])[O][Sb]2[O]C(=O)C1[O]2.[K+].[K+] (configuration not stated) | active
81 | CC12C=CC(=O)C=C1CCC1C2CCC2(C)C(=O)CCC12 (configuration not stated) | inactive
82 | NC1=NC(=O)C2(CCNCC2)N1 | inactive
83 | C=CCc1ccc2c(c1)OCO2 | active
84 | COC(N)=O | inactive
85 | NNc1ccn([C@@H]2O[C@H](CO)[C@@H](O)[C@H]2O)c(=O)n1 | inactive
86 | Cc1cc(O)c2c(=O)c3c(O)cc(O)c4c5c(O)cc(O)c6c(=O)c7c(O)cc(C)c8c1c2c(c34)c(c78)c65 | active
87 | c1cnc(N[C@@H]2CO[C@@]3(CCNC3)C2)cn1 | inactive
88 | CCCN1CC(CSC)CC2c3cccc4[nH]cc(c34)CC21.CS(=O)(=O)O (configuration not stated) | inactive
89 | O[C@H]1C2CN3CCN(C2)CC1(c1ccccc1)C3 | inactive
90 | OCC(O)C1OC2OC(C(Cl)(Cl)Cl)OC2C1O (configuration not stated) | inactive
91 | O=C(O)/C=C/CO | inactive
92 | C[C@H](CO)N1C[C@H](C)[C@H](CN(C)C(=O)Oc2ccc3ccccc3c2)OCc2cn(nn2)CCCC1=O | inactive
93 | CN1CCN(C(=O)[C@H]2C[C@H]3CN(c4ncccn4)C[C@@H]3N2C)CC1 | inactive
94 | O=C(OC1CC2CCC(C1)[N+]21CCCC1)C(O)(c1ccccc1)c1ccccc1.[Cl-] (configuration not stated) | inactive
95 | C1CN2CN3CCN(CN1C3)C2 | inactive
96 | CC12CCC3C(CCC4CC(O)CCC43C)C1CCC2=O (configuration not stated) | inactive
97 | Nc1ccc([As](=O)(O)O)cc1 | inactive
